The panel holds about 83,000 compounds, 20% with a hit somewhere; the sample as a whole holds those more often.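 Assay: single dose, 48 h. Readout: percent growth (0 = no net growth; negative = cell death). Active: <10.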 Activity calls are given as the source filed them.
Each compound was assayed on COLO 205 colon (assay: NCI-60 one-dose screen, 48 h (100 = growth as untreated, 0 = no growth, -100 = all killed)). Conditions: 10 µM unless noted.

Structure (SMILES) | growth
N#Cc1c(N)[nH]c(S)c1C#N | 120% (inactive)
NC(=Nc1ccccc1)SCCCCSC(N)=Nc1ccccc1 | 125% (inactive)
CN(C)c1cccc2c(S(=O)(=O)N[C@H]3CC[C@H]4[C@@H]5CCc6cc(O)ccc6[C@H]5CC[C@]34C)cccc12 | 8.09% (active)
CCCCCCCCCCCCCCCCCc1nccn1CCO | 19% (inactive)
COC(=O)CCC1=C(C)/C(=C/c2[nH]c(-c3ccc[nH]3)cc2OC)N=C1C | 12.1% (inactive)
NC(=O)N/N=C/c1ccc(Br)o1 | 98.6% (inactive)
COc1ccc(OC)c2c1[nH]c(=O)c1c3ccccc3cn21 | -91.1% (active)
O=C1C(=O)c2ccc(Br)cc2-c2cc(Br)ccc21 | 119% (inactive)
O=c1c(O)cccn1CCCNCCCN(CCCn1cccc(O)c1=O)CCCn1cccc(O)c1=O | 125% (inactive)
CN(CCOc1ccc(CC2SC(=O)NC2=O)cc1)c1ccccn1 (centres undefined) | 82.7% (inactive)
COc1cccc2c1C(=O)c1c(O)c3c(c(O)c1C2=O)C[C@@](O)(/C(C)=N/NC(=O)c1cccc([N+](=O)[O-])c1)C[C@@H]3OC1CC(N)C(O)C(C)O1 (some centres undefined) | -98.1% (active)
Cc1nnc(Nc2ccc(NC(=O)Nc3ccc(Cl)cc3)cc2)c2ccccc12 | 28.2% (inactive)
O=C(Nc1ccc(Cl)cc1)Nc1ccc(Nc2nncc3ccccc23)cc1 | 18.6% (inactive)
OCc1nnn(-c2ccccc2)c1CO | 159% (inactive)
COc1ccc2c(c1)C(=O)c1c-2c(=O)n(CCCCCCC(=O)NO)c2ccccc12 | -39.3% (active)
O=[N+]([O-])c1ccc(N/N=C\c2ccccc2[N+](=O)[O-])nc1 | 133% (inactive)
CN1COc2ccc3ccccc3c2C1 | 133% (inactive)
O=C(Nc1cccc2ccccc12)c1cc2c(cc1Br)OCO2 | 76.2% (inactive)
Cc1cc(NC(=O)Nc2cc(Cl)ccc2C)no1 | 143% (inactive)

Structure (SMILES) | growth
O=C1C[C@@H]2/C(=C(O)\C=C\c3ccccc3)C(=O)C=C[C@@H]2O1 | -73.4% (active)
O=C1/C(=C/c2ccc([N+](=O)[O-])o2)Oc2ccc(Cl)cc21 | -57.8% (active)
c1ccc(N2CCN(c3nncc4ccccc34)CC2)nc1 | 106% (inactive)
O=C(Nc1ccc(Oc2ccc(NC(=O)Nc3ccc([N+](=O)[O-])cc3)cc2)cc1)Nc1ccc([N+](=O)[O-])cc1 | -51.1% (active)
Cc1cc(C)n(C(=O)c2nn(-c3ccc(Cl)cc3)cc2O)n1 | 106% (inactive)
NC(=O)c1ncn([C@@H]2O[C@H](CO)[C@@H](O)[C@H]2O)n1 | 82.6% (inactive)
CCCCN(CCCC)CCCOC(=O)c1ccc(N)cc1 | 57.3% (inactive)
COc1ccc2c(c1)C(=O)/C(=C/c1ccc([N+](=O)[O-])s1)O2 | -64.7% (active)
CCCCCCCCCCCCCCCCCC1=NC(C)(C)CN1CCO | -59.9% (active)
COc1cc([C@@H]2c3cc4c(cc3C(O[C@@H]3O[C@@H]5CO[C@@H](c6cccs6)OC5[C@H](O)[C@H]3O)C3COC(=O)[C@@H]32)OCO4)cc(OC)c1O (some centres undefined) | -23.8% (active)
CC12CCC3C(CCC4CC(=O)/C(=C\O)CC43C)C1CCC(=O)O2 (centres undefined) | 150% (inactive)
O=C(Nc1ccc(Cl)cc1Cl)Nc1ccc(-c2cccnc2)cc1N1CCC(CO)CC1 | 16.1% (inactive)
CCN(CC)CCCCNc1c2ccccc2[n+](C)c2c1[nH]c1ccccc12 | -65.9% (active)
Cc1ccc(NC(=O)Nc2ccc(-c3cccnc3)cc2N2CCC(CO)CC2)cc1 | 31.5% (inactive)
COc1cc(C2CC(c3ccc(C)cc3)=NN2C(C)=O)ccc1Oc1ccnc2cc(Cl)ccc12 (centres undefined) | 99.2% (inactive)
C[n+]1c2ccccc2c(NC2CCNCC2)c2[nH]c3ccccc3c21 | -1.65% (active)
Clc1ccc([C@@H]2C[C@@H]3Cc4cc(Br)c5ccccc5c4N2O3)c(Cl)c1 | 98.4% (inactive)
C=C(C)[C@@H]1C[C@H](O)Cc2cc(Cl)cc(Cl)c2N1 | 107% (inactive)

What follows are compounds tested on DU-145 prostate in the same assay as above. Conditions: 10 µM unless noted.

Structure (SMILES) | growth
N#Cc1c(N)[nH]c(S)c1C#N | 112% (inactive)
NC(=Nc1ccccc1)SCCCCSC(N)=Nc1ccccc1 | 93.5% (inactive)
CN(C)c1cccc2c(S(=O)(=O)N[C@H]3CC[C@H]4[C@@H]5CCc6cc(O)ccc6[C@H]5CC[C@]34C)cccc12 | 24% (inactive)
CCCCCCCCCCCCCCCCCc1nccn1CCO | 90% (inactive)
COC(=O)CCC1=C(C)/C(=C/c2[nH]c(-c3ccc[nH]3)cc2OC)N=C1C | 14.2% (inactive)
NC(=O)N/N=C/c1ccc(Br)o1 | 110% (inactive)
COc1ccc(OC)c2c1[nH]c(=O)c1c3ccccc3cn21 | -65% (active)
O=C1C(=O)c2ccc(Br)cc2-c2cc(Br)ccc21 | 68.4% (inactive)
O=c1c(O)cccn1CCCNCCCN(CCCn1cccc(O)c1=O)CCCn1cccc(O)c1=O | 112% (inactive)
CN(CCOc1ccc(CC2SC(=O)NC2=O)cc1)c1ccccn1 (centres undefined) | 107% (inactive)
COc1cccc2c1C(=O)c1c(O)c3c(c(O)c1C2=O)C[C@@](O)(/C(C)=N/NC(=O)c1cccc([N+](=O)[O-])c1)C[C@@H]3OC1CC(N)C(O)C(C)O1 (some centres undefined) | -49.7% (active)
Cc1nnc(Nc2ccc(NC(=O)Nc3ccc(Cl)cc3)cc2)c2ccccc12 | 57.8% (inactive)
O=C(Nc1ccc(Cl)cc1)Nc1ccc(Nc2nncc3ccccc23)cc1 | 33.7% (inactive)
OCc1nnn(-c2ccccc2)c1CO | 113% (inactive)
COc1ccc2c(c1)C(=O)c1c-2c(=O)n(CCCCCCC(=O)NO)c2ccccc12 | 9.94% (active)
O=[N+]([O-])c1ccc(N/N=C\c2ccccc2[N+](=O)[O-])nc1 | 101% (inactive)
CN1COc2ccc3ccccc3c2C1 | 107% (inactive)
O=C(Nc1cccc2ccccc12)c1cc2c(cc1Br)OCO2 | 103% (inactive)
Cc1cc(NC(=O)Nc2cc(Cl)ccc2C)no1 | 111% (inactive)

Structure (SMILES) | growth
O=C1C[C@@H]2/C(=C(O)\C=C\c3ccccc3)C(=O)C=C[C@@H]2O1 | -16.8% (active)
O=C1/C(=C/c2ccc([N+](=O)[O-])o2)Oc2ccc(Cl)cc21 | 35.7% (inactive)
c1ccc(N2CCN(c3nncc4ccccc34)CC2)nc1 | 99% (inactive)
O=C(Nc1ccc(Oc2ccc(NC(=O)Nc3ccc([N+](=O)[O-])cc3)cc2)cc1)Nc1ccc([N+](=O)[O-])cc1 | 17.3% (inactive)
Cc1cc(C)n(C(=O)c2nn(-c3ccc(Cl)cc3)cc2O)n1 | 30% (inactive)
NC(=O)c1ncn([C@@H]2O[C@H](CO)[C@@H](O)[C@H]2O)n1 | 82.7% (inactive)
CCCCN(CCCC)CCCOC(=O)c1ccc(N)cc1 | 88.2% (inactive)
COc1ccc2c(c1)C(=O)/C(=C/c1ccc([N+](=O)[O-])s1)O2 | 43.8% (inactive)
CCCCCCCCCCCCCCCCCC1=NC(C)(C)CN1CCO | 2.01% (active)
COc1cc([C@@H]2c3cc4c(cc3C(O[C@@H]3O[C@@H]5CO[C@@H](c6cccs6)OC5[C@H](O)[C@H]3O)C3COC(=O)[C@@H]32)OCO4)cc(OC)c1O (some centres undefined) | -33.4% (active)
CC12CCC3C(CCC4CC(=O)/C(=C\O)CC43C)C1CCC(=O)O2 (centres undefined) | 115% (inactive)
O=C(Nc1ccc(Cl)cc1Cl)Nc1ccc(-c2cccnc2)cc1N1CCC(CO)CC1 | 54.2% (inactive)
CCN(CC)CCCCNc1c2ccccc2[n+](C)c2c1[nH]c1ccccc12 | -0.206% (active)
Cc1ccc(NC(=O)Nc2ccc(-c3cccnc3)cc2N2CCC(CO)CC2)cc1 | 29.8% (inactive)
COc1cc(C2CC(c3ccc(C)cc3)=NN2C(C)=O)ccc1Oc1ccnc2cc(Cl)ccc12 (centres undefined) | 74.8% (inactive)
C[n+]1c2ccccc2c(NC2CCNCC2)c2[nH]c3ccccc3c21 | -1.88% (active)
Clc1ccc([C@@H]2C[C@@H]3Cc4cc(Br)c5ccccc5c4N2O3)c(Cl)c1 | 93.3% (inactive)
C=C(C)[C@@H]1C[C@H](O)Cc2cc(Cl)cc(Cl)c2N1 | 108% (inactive)
